153 variants from a collection of fitness landscapes (doi:10.1016/j.celrep.2020.107928) can be followed below.

Whole data set: some 81,000 sequences, median “one-hybrid fitness for binding NBS DNA” near -0.1, cut for the highest 2% near 0.36. This is one part of a sample in which the highest values are shown more often than they occur.

The chains are these.
B1: Caulobacter ParB omega fusion; a variant is named by its letters at X, in order, B8GW30 (parent)
chain: MESVVVGEPGMSEGRRGLGRGLSALLGEVDAAPAQAPGEQLGGSREAPIEILQRNPDQPRRTFREEDLEDLSNSIREKGVLQPILVRPSPDTAGEYQIVAGERAWRAAQRAGLKTVPIMVRELDDLAVLEIGIIENVQRADLNVLEEALSYKVLMEKFERTQENIAQTIGKSXSHVANXMRLLXLPDEVQSYLVSGELTAXHARAIAAAADPVALAKQIIEGGLSVRETEALARKAPNLSAGKSKGGRPPRVKDTDTQALESDLSSVLGLDVSIDHRGSTGTLTITYATLEQLDDLCNRLTRGI

In the experiment the parent is B1. The experiment in a line: one-hybrid fitness for binding NBS DNA (the Noc-binding site; scaled: cognate 1, non-cognate 0); higher = stronger binding. To be noted: with NBS DNA site. The method in brief:
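On M9-minus-histidine containing 0.1 mM IPTG and 5 mM 3-AT, E. coli USO cells with a HIS3 reporter, site 19 bp from the promoter, grew 48 hours at 37°C to select Caulobacter ParB libraries randomised at four specificity codons. Plasmids from before and after were Illumina-sequenced, with three replicate libraries pooled and variants under 10 reads left out. Fitness is the log change in variant-to-wild-type read ratio, rescaled against cognate and non-cognate.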
RRWG: the “one-hybrid fitness for binding NBS DNA” value is 0.216. Take RRCR: the “one-hybrid fitness for binding NBS DNA” value amounted to 0.75. Regarding RRWK, the “one-hybrid fitness for binding NBS DNA” value was 0.249. The value for RRCF was ≤ 0.2; that for RRYR was 0.728.

For the variant ETHW, the “one-hybrid fitness for binding NBS DNA” value is ≤ 0.2. The figure for GAPL is ≤ 0.2; for TTDQ it is ≤ 0.2. The figure for QPFL is ≤ 0.2; for QGKK it is ≤ 0.2. As to MPVQ, the “one-hybrid fitness for binding NBS DNA” value is ≤ 0.2. For KLMT, the “one-hybrid fitness for binding NBS DNA” value was ≤ 0.2.

PRPV: the “one-hybrid fitness for binding NBS DNA” value was ≤ 0.2. The figure for TLPW is ≤ 0.2. In the case of PPHD, the “one-hybrid fitness for binding NBS DNA” value is ≤ 0.2. For RYTW, the “one-hybrid fitness for binding NBS DNA” value is ≤ 0.2.

Consider DCRL, for which the “one-hybrid fitness for binding NBS DNA” value was found to be 0.405.

In the case of QCKL, the “one-hybrid fitness for binding NBS DNA” value was found to be 0.307. The figure for QTRL is 0.406; for QTKL it is 0.395; for QTYL it is ≤ 0.2. As to QCRL, the “one-hybrid fitness for binding NBS DNA” value was determined as 0.401. As to QMRL, the “one-hybrid fitness for binding NBS DNA” value amounted to 0.287. The figure for QPRL is ≤ 0.2. Regarding DPRL, the “one-hybrid fitness for binding NBS DNA” value was ≤ 0.2.

With QTDL, the “one-hybrid fitness for binding NBS DNA” value is ≤ 0.2.

Turning to QTVL, the “one-hybrid fitness for binding NBS DNA” value is ≤ 0.2. On to DIRL, for which the “one-hybrid fitness for binding NBS DNA” value is ≤ 0.2.

As to DKKC, the “one-hybrid fitness for binding NBS DNA” value was ≤ 0.2.

Take LTSP: the “one-hybrid fitness for binding NBS DNA” value is ≤ 0.2. The figure for DSLM is ≤ 0.2; for GRHR it is ≤ 0.2; for VANW it is ≤ 0.2.

RFPW: the “one-hybrid fitness for binding NBS DNA” value was ≤ 0.2. In the case of RCCM, the “one-hybrid fitness for binding NBS DNA” value is ≤ 0.2. As for PGLH, the “one-hybrid fitness for binding NBS DNA” value is ≤ 0.2.

As for CHHR, the “one-hybrid fitness for binding NBS DNA” value was ≤ 0.2. The value for QRKL was 0.367. As for QRVL, the “one-hybrid fitness for binding NBS DNA” value is ≤ 0.2. The value for QRYL was ≤ 0.2. The value for FRYF was ≤ 0.2; that for INML was ≤ 0.2.

In the case of RHDS, the “one-hybrid fitness for binding NBS DNA” value was ≤ 0.2. Take RHWS: the “one-hybrid fitness for binding NBS DNA” value was ≤ 0.2. As to RHHN, the “one-hybrid fitness for binding NBS DNA” value was ≤ 0.2.

For RHRS, the “one-hybrid fitness for binding NBS DNA” value amounted to 0.585. On to RHNH, for which the “one-hybrid fitness for binding NBS DNA” value was ≤ 0.2.

For RHYS, the “one-hybrid fitness for binding NBS DNA” value was 0.376.

For the variant RHRD, the “one-hybrid fitness for binding NBS DNA” value was ≤ 0.2.

On to RHHD, for which the “one-hybrid fitness for binding NBS DNA” value is ≤ 0.2. As for RHNS, the “one-hybrid fitness for binding NBS DNA” value came to 0.505. On to RHIS, for which the “one-hybrid fitness for binding NBS DNA” value is ≤ 0.2. For the variant RHHS, the “one-hybrid fitness for binding NBS DNA” value amounted to 0.443. As for RHRN, the “one-hybrid fitness for binding NBS DNA” value is ≤ 0.2. As for MVLT, the “one-hybrid fitness for binding NBS DNA” value is ≤ 0.2. For the variant QIMY, the “one-hybrid fitness for binding NBS DNA” value was ≤ 0.2. For AMWR, the “one-hybrid fitness for binding NBS DNA” value is ≤ 0.2.

Consider RYEA, for which the “one-hybrid fitness for binding NBS DNA” value is ≤ 0.2.

In the case of SMFC, the “one-hybrid fitness for binding NBS DNA” value was ≤ 0.2. The figure for RFVV is ≤ 0.2; for KGDK it is ≤ 0.2. Regarding QRAY, the “one-hybrid fitness for binding NBS DNA” value was 0.516. Regarding QCFY, the “one-hybrid fitness for binding NBS DNA” value turned out to be 0.213. On to QRFY, for which the “one-hybrid fitness for binding NBS DNA” value turned out to be 0.392. As for QCAY, the “one-hybrid fitness for binding NBS DNA” value amounted to 0.21. For QSAY, the “one-hybrid fitness for binding NBS DNA” value was ≤ 0.2. As to QSFY, the “one-hybrid fitness for binding NBS DNA” value was ≤ 0.2. The value for PAFP was ≤ 0.2; that for VCPS was ≤ 0.2; that for MCMN was ≤ 0.2. For DHRV, the “one-hybrid fitness for binding NBS DNA” value is ≤ 0.2. With QSTQ, the “one-hybrid fitness for binding NBS DNA” value was ≤ 0.2.

QCTQ: the “one-hybrid fitness for binding NBS DNA” value is ≤ 0.2.

As to QSTM, the “one-hybrid fitness for binding NBS DNA” value is ≤ 0.2. In the case of QRTQ, the “one-hybrid fitness for binding NBS DNA” value worked out at 0.437. Take QRTS: the “one-hybrid fitness for binding NBS DNA” value worked out at 0.685. As to QRTG, the “one-hybrid fitness for binding NBS DNA” value is 0.356. For QRTF, the “one-hybrid fitness for binding NBS DNA” value worked out at 0.294. For QCTV, the “one-hybrid fitness for binding NBS DNA” value was ≤ 0.2. The value for QCTM was ≤ 0.2; that for QPTV was ≤ 0.2; that for QRTV was 0.412. The figure for QRTM is 0.414. In the case of ATLR, the “one-hybrid fitness for binding NBS DNA” value was ≤ 0.2. As to IYRI, the “one-hybrid fitness for binding NBS DNA” value is ≤ 0.2.

For AKFY, the “one-hybrid fitness for binding NBS DNA” value is ≤ 0.2. As for IYLA, the “one-hybrid fitness for binding NBS DNA” value was ≤ 0.2.

Consider KPSG, for which the “one-hybrid fitness for binding NBS DNA” value is ≤ 0.2. The figure for GTKT is ≤ 0.2; for SIIE it is ≤ 0.2.

For the variant QCTH, the “one-hybrid fitness for binding NBS DNA” value was 0.295. In the case of QCTC, the “one-hybrid fitness for binding NBS DNA” value was ≤ 0.2.

With QPTC, the “one-hybrid fitness for binding NBS DNA” value was ≤ 0.2. QRTD: the “one-hybrid fitness for binding NBS DNA” value came out at 0.259. Regarding QRTK, the “one-hybrid fitness for binding NBS DNA” value was determined as 0.414. Consider QPTH, for which the “one-hybrid fitness for binding NBS DNA” value is ≤ 0.2.

QRTN: the “one-hybrid fitness for binding NBS DNA” value is 0.429. In the case of QPTK, the “one-hybrid fitness for binding NBS DNA” value is ≤ 0.2. For QRTC, the “one-hybrid fitness for binding NBS DNA” value turned out to be 0.395. Regarding QCTK, the “one-hybrid fitness for binding NBS DNA” value was ≤ 0.2.

As for QRTP, the “one-hybrid fitness for binding NBS DNA” value came out at 0.263. The figure for QRTH is 0.57; for LCDV it is ≤ 0.2; for ANGR it is ≤ 0.2. Consider WTTR, for which the “one-hybrid fitness for binding NBS DNA” value is ≤ 0.2.

For MSHC, the “one-hybrid fitness for binding NBS DNA” value was found to be 0.26.

Turning to SNER, the “one-hybrid fitness for binding NBS DNA” value was ≤ 0.2. For the variant FAVS, the “one-hybrid fitness for binding NBS DNA” value is ≤ 0.2. For the variant FHLT, the “one-hybrid fitness for binding NBS DNA” value is ≤ 0.2. For QCTY, the “one-hybrid fitness for binding NBS DNA” value amounted to 0.225. EFTS: the “one-hybrid fitness for binding NBS DNA” value is ≤ 0.2.

For the variant QRTY, the “one-hybrid fitness for binding NBS DNA” value is 0.519. Take EFTN: the “one-hybrid fitness for binding NBS DNA” value was 0.392. The figure for QPTY is ≤ 0.2; for EFTH it is ≤ 0.2; for PRAG it is ≤ 0.2. For the variant GACS, the “one-hybrid fitness for binding NBS DNA” value was ≤ 0.2. Take RHMR: the “one-hybrid fitness for binding NBS DNA” value came out at 0.368. For RLMR, the “one-hybrid fitness for binding NBS DNA” value is 0.341. Take RTMN: the “one-hybrid fitness for binding NBS DNA” value is ≤ 0.2. The value for RHMN was ≤ 0.2; that for RCMR was 0.461.

Take RKMP: the “one-hybrid fitness for binding NBS DNA” value is ≤ 0.2. In the case of RTMR, the “one-hybrid fitness for binding NBS DNA” value amounted to 0.503. For the variant RTMP, the “one-hybrid fitness for binding NBS DNA” value was ≤ 0.2. The value for RKMH was 0.214. Turning to RHMP, the “one-hybrid fitness for binding NBS DNA” value was ≤ 0.2. Turning to RPMR, the “one-hybrid fitness for binding NBS DNA” value is ≤ 0.2. As for RKMR, the “one-hybrid fitness for binding NBS DNA” value was found to be 0.577. In the case of SFRE, the “one-hybrid fitness for binding NBS DNA” value is ≤ 0.2. Regarding NGWG, the “one-hybrid fitness for binding NBS DNA” value was ≤ 0.2. As for SIAC, the “one-hybrid fitness for binding NBS DNA” value was ≤ 0.2.

For the variant KQGK, the “one-hybrid fitness for binding NBS DNA” value is ≤ 0.2.

For the variant IDPS, the “one-hybrid fitness for binding NBS DNA” value is ≤ 0.2. ICRN: the “one-hybrid fitness for binding NBS DNA” value is ≤ 0.2. As for NDES, the “one-hybrid fitness for binding NBS DNA” value is ≤ 0.2.

As for PLNE, the “one-hybrid fitness for binding NBS DNA” value was ≤ 0.2. Turning to RGAY, the “one-hybrid fitness for binding NBS DNA” value was ≤ 0.2. The figure for IIPP is ≤ 0.2; for THSS it is ≤ 0.2; for NHMG it is ≤ 0.2. The value for RAMR was 0.341; that for RQMP was ≤ 0.2; that for RSMR was 0.369. Take RQMD: the “one-hybrid fitness for binding NBS DNA” value was ≤ 0.2. As to RRMR, the “one-hybrid fitness for binding NBS DNA” value worked out at 0.723. Consider RIMR, for which the “one-hybrid fitness for binding NBS DNA” value turned out to be 0.319.

Consider RRMF, for which the “one-hybrid fitness for binding NBS DNA” value is ≤ 0.2. With RRMQ, the “one-hybrid fitness for binding NBS DNA” value was 0.253. Turning to RQMR, the “one-hybrid fitness for binding NBS DNA” value turned out to be 0.385. VAIA: the “one-hybrid fitness for binding NBS DNA” value was ≤ 0.2. Regarding LTDL, the “one-hybrid fitness for binding NBS DNA” value is ≤ 0.2. For HGGT, the “one-hybrid fitness for binding NBS DNA” value is ≤ 0.2.
